Gli-Sufu antag: Gli-Sufu pathway antagonists, primary screen, luciferase luminescence, Sufu-KO-LIGHT cells, uHTS | Sufu-KO-LIGHT fibroblasts, Gli luciferase reporter luminescence | inhibition, % at 5 µM | 340,000 tested, 0.74% active;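 active means inhibition above about 55%, limit read from the data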;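 further: 0% = DMSO-treated cells and 100% = wells with medium but no cells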
GalR3 antagonist: GalR3 antagonists in HEK293 cells, primary screen, cell-based, fluorescence readout. 360,000 tested, 0.44% active. AID 651719, 2012. inhibition, % at 3 µM. HEK293 GalR3-CNG cAMP membrane potential fluorescence; galR3 body fused to GalR1 C-terminus;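 active means inhibition above the screen-wide average plus 3 SD, cut at about 13% in these data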;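 further: forskolin and galanin both at EC90 stimulate the cells; cAMP rise reported by CNG channel membrane potential dye signal; 0% = forskolin plus galanin with DMSO and 100% = forskolin alone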
Target sequence (O60755 1-299 limits assumed): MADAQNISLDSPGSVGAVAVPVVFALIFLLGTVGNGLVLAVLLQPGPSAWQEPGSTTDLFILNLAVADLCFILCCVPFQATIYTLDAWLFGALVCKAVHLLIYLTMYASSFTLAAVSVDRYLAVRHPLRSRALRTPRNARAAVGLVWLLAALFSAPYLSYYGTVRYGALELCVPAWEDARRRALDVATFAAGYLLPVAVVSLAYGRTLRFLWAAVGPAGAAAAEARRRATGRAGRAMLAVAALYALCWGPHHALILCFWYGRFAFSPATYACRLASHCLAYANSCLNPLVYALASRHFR
H9c2 protect: cardioprotection against H2O2-induced cell death, primary screen, uHTS, H9c2 cells, ATPLite luminescence; H9c2 cardiomyocytes, H2O2 injury protection, 2 h; protection from H2O2 cell death, % at 20 µM; 360,000 tested, 0.63% active; AID 588492, 2011;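 active means compounds giving at least 50% protection of heart cells from peroxide-induced death in the single-dose screen, raw or plate-pattern-corrected value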;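 further: 0% = DMSO wells with peroxide and 100% = DMSO wells without peroxide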
SMARCA2 activ: SMARCA2 (BRM) function activators, primary screen, cell-based, luminescence, high throughput; activation, % at 9.1 µM; 370,000 tested, 1% active; AID 652017, 2013; MG213 cells, MMTV-luciferase reporter, dexamethasone, overnight; in the data active means activation above about 7.8%;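 further: 0% = vehicle wells and 100% = reference activator wells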
NR2F2 inh: NR2F2 transcriptional activity inhibitors, primary screen, cell-based, luciferase reporter, HEK293T, luminescence; COUP transcription factor 2 (Homo sapiens), P24468; HEK293T NGFI-A luciferase reporter; inhibition, % at 8.6 µM; 370,000 tested, 0.7% active; AID 686940, 2013;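 active means inhibition above a per-plate cutoff, mean inhibition of test wells between control levels plus 3 SD, cut at about 38% in these data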;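 further: cells cotransfected with COUP-TFII expression vector driving the NGFI-A reporter; 0% = median of COUP-TF2 test wells and 100% = reporter-only cells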
Target sequence (P24468 whole entry, looked up): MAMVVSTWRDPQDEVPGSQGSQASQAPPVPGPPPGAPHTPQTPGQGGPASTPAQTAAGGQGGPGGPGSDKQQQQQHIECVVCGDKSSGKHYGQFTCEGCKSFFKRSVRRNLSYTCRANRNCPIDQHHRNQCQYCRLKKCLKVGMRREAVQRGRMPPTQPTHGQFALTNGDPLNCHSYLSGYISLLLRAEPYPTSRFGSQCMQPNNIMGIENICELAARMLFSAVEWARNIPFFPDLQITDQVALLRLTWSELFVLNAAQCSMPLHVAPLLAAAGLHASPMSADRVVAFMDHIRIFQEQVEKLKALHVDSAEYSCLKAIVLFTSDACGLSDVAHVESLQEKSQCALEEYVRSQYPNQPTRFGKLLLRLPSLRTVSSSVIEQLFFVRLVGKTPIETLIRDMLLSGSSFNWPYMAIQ
FXN GAA850 act: FXN promoter activators, primary screen, cell-based, luciferase luminescence, HEK293 lucGAA850 | HEK293 lucGAA850 FXN promoter luciferase reporter, 24 h; percent of 10 µM SAHA response | activation, % at 6 µM | 360,000 tested, 0.56% active;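 active means activation above the average of all compounds screened plus 3 SD, cutoff fixed separately per campaign, cut at about 7.5% in these data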;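 further: 0% = DMSO wells and 100% = 10 µM SAHA wells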
Gli-Sufu confirm: Gli-SUFU pathway antagonists, confirmation, single concentration, luciferase luminescence, Sufu-KO-LIGHT cells | shares compounds with Gli-Sufu antag | Gli luciferase reporter | inhibition, % at 5 µM | 2,500 tested, 40% active;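 active means mean inhibition at 5 µM reaching about 45%, limit read from the data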;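 further: plate controls were DMSO-treated cells for no effect and wells lacking cells for full effect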
Gli cytotox: cytotoxicity in Sufu-KO-LIGHT cells, confirmation, cytotoxicity control for Gli-SUFU antagonist project, cell-based, ATP luminescence, single concentration; shares compounds with Gli-Sufu antag; cytotoxicity, % at 5 µM; 2,500 tested, 32% active;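 active means mean cytotoxicity at 5 µM above about 25%, limit read from the data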;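 further: cells exposed to compound overnight for roughly 16 to 18 hours; plate controls were DMSO wells with cells for no effect and medium without cells for full effect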
Wnt3a counter: Wnt3a reporter signal inhibition, confirmation, counter-screen for Gli-SUFU antagonist project, Wnt-LIGHT cells, luminescence, single concentration; 2,500 tested, 20% active; AID 651995, 2013; inhibition, % at 6.25 µM; Wnt3a-driven luciferase reporter; shares compounds with Gli-Sufu antag;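 active means mean inhibition above about 25%, limit read from the data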
Gal4-VP16 ctr: Gal4-VP16 luciferase reporter inhibitors, counter-screen for COUP-TFII antagonist project, cell-based, luminescence, HEK293. shares compounds with NR2F2 inh. AID 687007, 2013. inhibition, % at 8.5 µM. 2,500 tested, 25% active; in the data active means inhibition above about 13%
COUP-TFII conf: NR2F2 transcriptional activity inhibitors, confirmation, cell-based, luciferase reporter, HEK293, triplicate | shares compounds with NR2F2 inh | HEK293 NGFI-A luciferase reporter, luminescence | inhibition, % at 8.5 µM | 2,500 tested, 45% active;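 active means mean inhibition over three repeats above a set limit taken from the earlier primary screen, cut at about 38% in these data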;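 further: 100% = cells given the luciferase reporter alone without the COUP-TF2 vector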
* = called active by the depositor; . = not tested or not shown. In the library only some 3.4% were active in any assay of this set; here they are far more common.

SMILES | Gli-Sufu antag | GalR3 antagonist | H9c2 protect | SMARCA2 activ | NR2F2 inh | FXN GAA850 act | Gli-Sufu confirm | Gli cytotox | Wnt3a counter | others
N#CC(C#N)=C(N)c1cccnc1 | 0.3 | -0.1 | 1.9 | -0.6 | -1.7 | -1.1 | . | . | .
COC(=O)C1=C(c2ccc(F)cc2F)C[C@@H]2CC[C@H]1N2C(=O)N1CCC(O)(c2ccc(Cl)cc2)CC1 | -0.8 | -4.6 | 1.9 | -1.1 | 27.0 | 0.1 | . | . | .
CCN(CC)C1=NC(=[N+](CC)CC)c2ccccc21 | 78.9* | -4.1 | -12.0 | -5.3 | 45.5* | 0.1 | 80.1* | 26.6* | 39.2* | Gal4-VP16 ctr=12.2;COUP-TFII conf=52.3*
CC(C)CC(NC(=O)CCCNC(=O)CCC(=O)OC1O[C@H]2OC3(C)CC[C@H]4[C@H](C)CCC(C1C)C24OO3)C(=O)O (stereo partly drawn) | 84.7* | -8.6 | -0.8 | 0.0 | 45.9* | -6.5 | 78.5* | -7.7 | 15.4 | Gal4-VP16 ctr=-2.5;COUP-TFII conf=45.2*
CCCCCCn1c(=O)c(C(=O)Nc2cnccn2)c(O)c2ccccc21 | 78.5* | -4.8 | -15.5 | 1.9 | -7.3 | -1.0 | 78.6* | -6.8 | 29.8*
COc1ccccc1CN1CCN(C(=O)COc2cccc(C)c2)CC1 | 94.3* | 1.0 | 12.3 | 2.0 | 2.7 | 2.3 | 9.9 | 26.9* | -36.6
COC(=O)C1=C(c2ccc(OC(F)(F)F)cc2)C[C@@H]2CC[C@H]1N2C(=O)N1CCC(C)CC1 | 46.4 | -1.3 | -22.2 | -2.2 | 28.2 | -3.0 | . | . | .
CC(C)C(NC(=O)C(C(C)C)N(C)C)C(=O)N(C)C(C(=O)N1CCCC1C(=O)N1CCCC1C(=O)NCc1ccccc1)C(C)C (stereo not drawn) | 50.5 | -3.5 | 0.4 | -2.0 | -54.4 | -1.0 | 57.5* | 51.5* | 14.2
c1ccc2c(CNC3CCCCCC3)c[nH]c2c1 | 1.4 | -5.4 | -2.4 | 3.2 | 0.5 | -3.6 | . | . | .
CC12CC[C@H]3[C@@H](CCC4(O)C[C@H](O)CCC34/C=N/NC(=O)c3ccccc3Cl)C1(O)CCC2C1=CC(=O)OC1 (stereo partly drawn) | -11.5 | 2.5 | 0.1 | -2.8 | 6.6 | 0.1 | . | . | .
CC1C(=O)CC2(C(C)C)CC12 (stereo not drawn) | . | -4.4 | 1.0 | 0.9 | -26.4 | -0.5 | . | . | .
Cc1cccc(N2C(=O)NC(=O)/C(=C\c3cc(C)n(-c4sc5c(c4C#N)CCCC5)c3C)C2=O)c1C | 57.8* | -5.2 | -12.1 | -2.8 | 14.8 | 2.9 | 50.0* | 34.5* | -30.9
Cc1ccc(-c2cc(-c3ccc(C)cc3)[n+](-c3ccc(C(=O)[O-])cc3)c(-c3ccc(C)cc3)c2)cc1 | 8.3 | -1.1 | -5.5 | 1.2 | 7.3 | 2.2 | . | . | .
Cc1cccc(-n2c(/C=C/c3ccc([N+](=O)[O-])o3)nc3ccccc3c2=O)c1 | 72.5* | -0.8 | 4.4 | -0.5 | -6.8 | 1.3 | 62.9* | 30.6* | 22.2
CC1C(OC(=O)CCC(=O)NC(C)(C)CO)O[C@H]2OC3(C)CC[C@H]4[C@H](C)CCC1C24OO3 (stereo partly drawn) | 85.0* | -10.3 | 4.2 | -1.2 | 45.6* | -7.2 | 86.0* | -2.2 | 24.8 | Gal4-VP16 ctr=7.3;COUP-TFII conf=49.7*
CC1=NN(c2ccccc2)C(=O)/C1=C/c1c(O)[nH]c(=S)[nH]c1=O | 14.0 | 0.2 | -2.8 | 1.6 | -1.2 | -2.1 | . | . | .
O=C1NC2C(=CC(O)C(O)C2O)c2cc3c(cc21)OCO3 (stereo not drawn) | 71.2* | -2.1 | -0.7 | -8.3 | 77.7* | -14.6 | 69.9* | 2.9 | 101.6* | Gal4-VP16 ctr=10.7;COUP-TFII conf=57.7*
COc1ccc(C(c2nnnn2C2CCCCC2)N2CCC3(CC2)C(=O)NCN3c2ccccc2)cc1 (stereo not drawn) | . | -10.7 | 13.1 | 1.0 | -4.6 | . | . | . | .
Cn1cccc1/C=C1/C(=O)NC(=O)N(Cc2ccccc2)C1=O | 52.7 | 4.5 | 9.8 | -1.0 | 9.5 | 7.2 | 45.1* | 38.4* | 26.0*
COc1cc2c3c(c1OC)Oc1ccc(cc1)C[C@H]1c4c(cc(OC)c(OC)c4Oc4ccc(cc4)C[C@@H]3N(C)CC2)CCN1C | 64.7* | -6.6 | -15.3 | 6.2 | 1.9 | -9.4 | 20.4 | -4.6 | -0.6
CCN1C(=O)C(=Cc2cc(C)n(C3CC3)c2C)C(=O)N(CC)C1=S | 6.0 | -0.7 | 3.2 | -3.5 | -8.8 | 0.9 | . | . | .
C[C@]12CCC3C(CC[C@H]4C[C@H](O)CC[C@]34C)C1C[C@@H](O)[C@@H]2O (stereo partly drawn) | 2.4 | -5.2 | -2.5 | -1.6 | 6.8 | 0.1 | . | . | .
Cc1ccc(-c2cc(-c3ccc(C)cc3)[n+](C)o2)cc1 | 82.7* | -7.4 | -11.1 | -11.3 | 68.6* | -3.3 | 86.2* | 30.1* | 36.2* | Gal4-VP16 ctr=6.4;COUP-TFII conf=56.4*
CCN1C[C@@]2(COC)C3[C@@H](OC)[C@H]4[C@@H]1[C@@]3(C1C[C@H]3[C@H](OC(=O)c5ccccc5)C1[C@]4(OC(C)=O)C[C@H]3OC)[C@@H](OC)C[C@H]2O (stereo partly drawn) | 3.1 | . | 1.5 | . | . | -0.7 | . | . | .
O=C1NC2C(=CC(O)C(O)C2O)c2cc3c(c(O)c21)OCO3 (stereo not drawn) | 84.0* | -4.1 | 10.8 | -9.9 | 90.7* | -14.5 | 92.3* | 78.4* | 104.2* | Gal4-VP16 ctr=25.2*;COUP-TFII conf=84.0*
CCOC(=O)C1CCN(C=C2C(=O)N(C)C(=S)N(C)C2=O)CC1 | -3.9 | -9.6 | -0.8 | -5.8 | -1.6 | -1.9 | . | . | .
CCCCCn1c(=O)c(C(=O)Nc2ccccn2)c(O)c2ccccc21 | 31.0 | -8.5 | 2.2 | 0.4 | 6.6 | 0.7 | . | . | .
COC(=O)C1=C(c2ccc(OC)c(OC)c2)C[C@@H]2CC[C@H]1N2C(=O)NCCNC(C)=O | -19.4 | -1.3 | 7.0 | -0.1 | -12.7 | 0.6 | . | . | .
O=C(O)c1cc(S(=O)(=O)N2CC3CC(C2)c2cccc(=O)n2C3)ccc1F (stereo not drawn) | . | -4.0 | . | 1.9 | 9.2 | . | . | . | .
